Assay outcomes from PubChem BioAssay.
Only a selection was taken, and hits are over-represented in it overall.
Dicer processing = blocks human Dicer maturation of pre-miR-21; cat-ELCCA pre-miR-21 Dicer processing, chemiluminescence; active compounds read high; z-score at 25 µM; Q9UPY3; AID 1347074; actives 6% (n = 47,000); in the data active means z-score above about 3, passing the limit was not always enough;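 further: higher signal means more uncleaved substrate so more Dicer inhibition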
Numbers stand for hits; n = inactive.

SMILES	Dicer processing
Cn1c(=O)c2c(nc(Cl)n2Cc2cccc(F)c2)n(C)c1=O	n
Cn1c(=O)c2c(nc(SCc3ccc(F)cc3)n2C)n(C)c1=O	n
COc1ccc(-c2nn3c(-c4ccccc4)nnc3s2)cc1	n
COc1ccccc1-n1c(SCC(N)=O)nc2c(c1=O)C1(CCCCC1)Cc1ccccc1-2	3.2
CC1=NN(c2ccccc2)C(=O)/C1=C1/SC(C(=O)c2cccs2)=NN1c1ccccc1	n
O=C(Oc1c(Cl)cc(Cl)c2cccnc12)c1cccs1	n
CC(C)(C)NC1CC(=O)N(c2ccccc2)C1=O (centres undefined)	n
CCn1cc(-c2ccc3ccccc3n2)c(=S)c2ccccc21	n
Nc1ncnc2c1ncn2CCN1CCCCC1	n
CCOC(=O)/C(C#N)=C/NCCc1ccc(Cl)cc1	n
COc1ccc(/C=N/N=C/c2ccc(OC)c(OC)c2)cc1OC	n
NNC(=O)c1cc(C(F)(F)F)cc(C(F)(F)F)c1	n
COc1cc(/C=N/N=C/c2ccccc2O)cc(OC)c1OC	7.4
O=C(CSc1ncn[nH]1)Nc1ncccn1	n
CCOC(=O)c1sc(SC(C)CC)c2c1CC(C)(C)CC2=O (centres undefined)	n
Cn1nc(-c2ccccc2)cc1NC(=O)Nc1ccc(C(C)(C)C)cc1	n
Cn1c(=O)c2c(ncn2CC(=O)N2CCCCC2)n(C)c1=O	n
O=C(CN(C1CCCCC1)S(=O)(=O)c1ccc(Br)cc1)N1CCc2ccccc2C1	n
CCN(CC)c1ccc(C2CC(=O)C3=C(C2)Nc2ccccc2NC3c2ccco2)cc1 (centres undefined)	8.2
CCOc1ccc(OCCSc2nc(C)cc(=O)[nH]2)cc1	n
CCCCCCCNC1CC(=O)N(c2ccc(F)cc2)C1=O (centres undefined)	3.9
c1ccc(COc2ccccc2OCc2ccccc2)cc1	n
CN(C)c1ccc(C(O)C(=O)c2ccccc2)cc1 (centres undefined)	n
CCOC(=O)CSC1=C(C#N)C(c2ccco2)C(C(=O)Nc2ccccc2)=C(C)N1 (centres undefined)	n
N=S(c1ccc(Cl)cc1)c1cccs1 (centres undefined)	n
SMILES	Dicer processing
FC(F)(F)c1cc(-c2ccco2)nc2c(-c3ccccc3)cnn12	n
N#Cc1ncoc1-c1ccc(C(F)(F)F)cc1	n
Clc1ccc(Sc2ccc3nnc(-c4ccccc4)n3n2)cc1	n
COc1ccc(C(N)=O)c(Cl)c1OC	n
COc1ccc(-c2cc(-c3nc4c5c(ncn4n3)CCC5)[nH]n2)cc1	n
CCOC(=O)/C(C#N)=C/c1ccc(Br)cc1	n
N#C/C(=N\Nc1ccc(Cl)cc1)C(=O)C1CC1	n
Clc1ccc(CSC2=NCN(Cc3ccccc3)CN2)cc1	n
Cc1ccc(C)n1-c1ccc(C2(O)CCSc3ccc(F)cc32)cc1 (centres undefined)	4.03
CC(C)(O)C#Cc1ccc(/C=N/Nc2ccccc2)cc1	n
O=C(CCc1ccc(O)cc1)NNC(=S)Nc1cc(C(F)(F)F)cc(C(F)(F)F)c1	n
CCOc1c(N2CCOCC2)c(=O)c1=O	n
COC(=O)c1cccc(Nc2nc(-c3cccnc3)nc3ccccc23)c1	n
Cc1ccc(S(=O)(=O)Nc2ccnn2C)cc1	n
Cc1nc(N(C)C)c(C#N)c(C)c1[N+](=O)[O-]	n
COc1ccc(-c2nc3sc4c(c3c(=O)[nH]2)CCCC4)cc1	n
O=C(c1ccc(C(F)(F)F)cc1)N1CCSC1COc1ccc([N+](=O)[O-])cc1 (centres undefined)	n
CCc1nc(-c2cc3cc(C)ccc3[nH]c2=O)no1	n
O=C(CSc1nc2sc3c(c2c(=O)[nH]1)CCCC3)NCCN1CCOCC1	3.9
COc1ccc(S(=O)(=O)NCc2ccc3c(c2)OCO3)cc1OC	3.6
C(=N\Nc1nc2ccccc2s1)/c1ccco1	3.8
O=C1CC(c2ccccc2)CC2=C1C(c1cccnc1)Nc1ccccc1N2 (centres undefined)	n
Cc1c(C(=O)Nc2ccc(Cl)cc2)cc(-c2ccccc2)n1-c1ccccc1	n
c1ccc2c(c1)nc1n2CN(CCN2CCOCC2)CN1	3.2
CCOC(=O)Cc1nc2ccccc2o1	n
SMILES	Dicer processing
c1ccc2c(c1)NC(c1ccc3c(c1)CCO3)n1cccc1-2 (centres undefined)	3.4
O=C(CSc1nccc(C(F)(F)F)n1)c1cccnc1	n
O=c1cc(C(F)(F)F)nc(SCc2c(F)cccc2Cl)[nH]1	n
CCCOc1ccc(C2N=C(N)Nc3nc4ccccc4n32)cc1 (centres undefined)	n
CCCCCCSc1n[nH]c(=S)s1	n
CCOCCOC(=O)C1=C(C)NC2=C(C(=O)CC(C)(C)C2)C1c1ccc(OC(C)=O)cc1 (centres undefined)	n
CS/C(NCc1ccco1)=C(/C#N)S(=O)(=O)c1ccc(Cl)cc1	n
CCOC(=O)c1cc(C)ccc1NC(=O)c1ccc(Cl)cc1	n
O=C(NCc1ccc2c(c1)CCO2)C1=Cc2ccccc2OC1	n
CCCS(=O)(=O)c1c(S(=O)(=O)CCC)c2ccccn2c1C(=O)c1ccc(F)cc1	5
COc1ccc(C2CC(c3cc(Cl)ccc3O)=NN2)cc1OC (centres undefined)	4.4
CCN(CC)CCOc1c(Br)ccc2c1sc1nc3n(c(=O)c12)CCC3	4.1
CC(C)(C)OC(=O)NC(CC(N)=O)C(=O)O (centres undefined)	n
Cc1cc(NC(=O)c2c(-c3c(Cl)cccc3Cl)noc2C)c([N+](=O)[O-])cc1C	n
N/C(=N\NC(=S)Nc1ccccc1C(F)(F)F)c1ccccn1	4.3
